Assay outcomes (PubChem BioAssay)
This is a sample that favours compounds with a hit; in the whole collection about 2.3% have one here.
NTR1 agonist = activates human neurotensin receptor 1; P30989; NTR1-U2OS beta-arrestin-GFP spot imaging, agonist mode; activation, % at 20 µM; actives 0.17% (n = 330,000); AID 493036;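 active = activation at or above 40% of the spot to cytoplasm intensity ratio, with at least 20 cells analyzed; inconclusive = wells under 20 cells, flagged as cytotoxic or low count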
Target sequence (P30989 whole entry, looked up): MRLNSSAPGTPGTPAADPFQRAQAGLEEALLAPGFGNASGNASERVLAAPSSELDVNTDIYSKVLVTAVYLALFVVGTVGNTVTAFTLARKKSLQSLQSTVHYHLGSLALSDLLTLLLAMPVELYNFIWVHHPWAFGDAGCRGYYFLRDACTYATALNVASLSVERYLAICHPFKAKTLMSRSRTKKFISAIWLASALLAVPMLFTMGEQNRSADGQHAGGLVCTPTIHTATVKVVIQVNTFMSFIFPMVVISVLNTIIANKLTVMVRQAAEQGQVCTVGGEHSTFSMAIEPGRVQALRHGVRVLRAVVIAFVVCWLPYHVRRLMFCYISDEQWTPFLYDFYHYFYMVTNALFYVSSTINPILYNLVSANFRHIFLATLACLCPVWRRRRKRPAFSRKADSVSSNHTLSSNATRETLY
B2AR ag = human beta-2 adrenergic receptor agonism by FAP | P07550 | Am2.2-beta2AR cells, FAP receptor internalization, flow cytometry | response, % (test concentration not listed) | actives 0.43% (n = 340,000);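 active = response above a set limit, near 3 SD of response in nonfluorescent compounds, cut at about 42% in these data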
Exocytosis inh = blocks lytic granule exocytosis | TALL-104 LAMP-1 surface exposure, flow cytometry; cells stimulated with thapsigargin and PMA | inhibition, % at 10 µM | AID 651702 | actives 0.66% (n = 360,000);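 active = inhibition above about 55%, limit read from the data; inconclusive = no clear call, values can overlap the other calls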
m5-HT2A agonist = activates the mouse 5-HT2A serotonin receptor | actives 0.66% (n = 360,000) | CHO-K1 mHTR2A beta-arrestin complementation, luminescence; percent of 30 µM serotonin response | AID 624169 | activation, % at 7.6 µM;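 active = activation above a run cutoff, the mean activation of all tested compounds plus 3 SD, cut at about 14% in these data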
ABHD5 PLIN5 PPI = ABHD5-PLIN5 protein interaction inhibition; inhibition, % at 4 µM; AID 602281; actives 0.78% (n = 360,000); Split G. princeps luciferase complementation, luminescence, 4 h;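 active = inhibition above the mean inhibition across every tested compound plus 3 SD, cut at about 22% in these data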
Large screens that a line does not name were inactive.

COc1ccc(/C=C/c2cc(C(F)(F)F)[nH]c(=O)n2)cc1OC	ABHD5 PLIN5 PPI 22
CCCCCCOC(=O)c1ccc(OC(=O)c2cccnc2)cc1	m5-HT2A agonist 22
COc1cc(/C=C(\C#N)c2ccccn2)ccc1OCC(=O)Nc1cccc(C(F)(F)F)c1	B2AR ag 76
CCOP(=O)(OCC)/C(=N/OC(=O)c1ccc(OC)cc1)C(N)=O	Exocytosis inh 70
O=C(COC(=O)CCCN=C1NS(=O)(=O)c2ccccc21)NC(=O)NC1CCCC1	none
CCOc1ccc(NC(=O)CN(C)C(=O)c2cccnc2Sc2ccc(C)c(C)c2)cc1OCC	none
C#CCOCCOCCOCCNc1nc(N2CCN(C(=O)C([C@@H](C)CC)n3cc(C(N)CC(C)C)nn3)CC2)nc(N2CCN(C(=O)[C@H](CCC(=O)O)n3cc(C(N)CC(C)C)nn3)CC2)n1 (stereo partly drawn)	Exocytosis inh 76
c1cnc2c(SCc3ccc(-c4nnco4)cc3)cccc2c1	Exocytosis inh 69
COc1ccc(Cl)cc1C(Nc1cccnc1)c1ccc2cccnc2c1O (stereo not drawn)	ABHD5 PLIN5 PPI 23
CC(C)NC(=O)C1(C)CCN1C(=O)c1cccc(Cl)c1 (stereo not drawn)	none (no result: NTR1 agonist, B2AR ag)
CCCCC(=O)N(C)c1c(CC)nc2c(OCCOc3ccc(F)cc3)cccn12	none (no result: NTR1 agonist, B2AR ag)
Cn1c(N)c(C(=O)COC(=O)c2ccccc2C(=O)c2ccc(Cl)cc2)c(=O)n(C)c1=O	none
CCCCN(C(=O)c1ccc([N+](=O)[O-])s1)c1c(N)n(CC(C)C)c(=O)[nH]c1=O	none
CCOC(=O)Cn1c(-c2ccccc2)cc(SC)c(C#N)c1=O	Exocytosis inh 61
COc1cccc(CN2CCN(Cc3cc(OC)c(OC)c(OC)c3)CC2)c1OC	none
COc1cc2c3c(c1)c(C1=NC(=S)NC1=O)c(O)n3C(C)(C)C=C2C	none
O=C1C=CC(=Nc2cccc3c2C(=O)c2ccccc2-3)O1	none (no result: NTR1 agonist)
O=C(CSc1nnc(CNC(=O)c2c(F)cccc2F)o1)NCc1ccccc1Cl	none
O=[N+]([O-])c1cccnc1S(=O)(=O)c1ccccc1	Exocytosis inh inconclusive, ABHD5 PLIN5 PPI 22
C[C@@H]1CN([C@@H](C)CO)C(=O)CCCn2nncc2CO[C@H]1CN(C)C(=O)OCc1ccccc1	none (no result: NTR1 agonist, B2AR ag)
CCOC(=O)c1c(-c2ccc(-c3ccccc3)cc2)csc1NC(=O)C1C2CCC(O2)C1C(=O)O (stereo not drawn)	ABHD5 PLIN5 PPI 34
Cc1[nH]nc(N=CC2=C(O)CC(c3ccco3)CC2=O)c1-c1ccc(Cl)cc1 (stereo not drawn)	Exocytosis inh 98
CCOC(=O)/C(=C\c1ccc(OC(F)F)cc1)C1=Nn2c(nnc2-c2ccc(Cl)cc2)SC1	B2AR ag 80 (no result: NTR1 agonist)
COc1cc(CC(=O)Nc2c(-c3ccccc3)[nH][nH]c2=O)cc(OC)c1	none (no result: NTR1 agonist, B2AR ag)
CC1CN(C(=O)COC(=O)Cc2c(F)cccc2Cl)CC(C)O1 (stereo not drawn)	none
NS(=O)(=O)c1ccc(-n2nc(C(=O)O)cc2-c2ccc(Cl)cc2)cc1	none
COc1ccccc1OCCNC(=O)c1cccc(S(=O)(=O)N2CC(C)OC(C)C2)c1 (stereo not drawn)	none
O=C(N=Nc1c(O)[nH]c2ccc(Cl)cc12)c1cc(-c2cccs2)nc2ccccc12	B2AR ag 47 (no result: NTR1 agonist)
COc1ccc(NC(=O)C(c2ccnc3ccccc23)n2c(=O)c(-c3ccccc3)nc3ccccc32)cc1 (stereo not drawn)	none (no result: NTR1 agonist, B2AR ag)
CCC(=C(c1ccc(OC)cc1)c1ccc(OC)cc1)c1cn(CC(O)CN(CCO)CCO)c2ccccc12 (stereo not drawn)	Exocytosis inh 72
Cc1ccc(C2=C(c3ccc([N+](=O)[O-])cc3)C(=O)OC2)cc1C	none
CC(=O)c1ccc(S(=O)(=O)N2CCN(C(C)C(=O)N(C)Cc3ccccc3)CC2)cc1 (stereo not drawn)	none
COc1cc(/C=C/c2cccc[n+]2C)ccc1OCC(=O)Nc1ccccc1C	none
COc1ccc(-c2nn(Cc3ccccc3)cc2C(=O)N2CCN(c3ncccn3)CC2)cc1	none
CN(C)CCCNC(=O)C[C@H]1C[C@H](C(=O)N2CCCCC2)[C@@]2(C)c3[nH]c4cc(-c5ccco5)ccc4c3CCN2C1=O	none
C#CCOCCOCCOCCNc1nc(N2CCN(C(=O)[C@H](CCCCN)n3cc([C@@H](N)C(C)CC)nn3)CC2)nc(N2CCN(C(=O)[C@H](Cc3cc4ccccc4[nH]3)n3cc([C@@H](N)CC(C)C)nn3)CC2)n1 (stereo partly drawn)	ABHD5 PLIN5 PPI 24
CC(C)(C)C(=O)/C=c1\s/c(=C\c2ccc(-c3ccc([N+](=O)[O-])cc3)o2)c(=O)n1CC(=O)NC(N)=O	Exocytosis inh 58 (no result: B2AR ag)
COc1ccc(Nc2nnc(-c3ccc(N4CCOCC4)c([N+](=O)[O-])c3)c3ccccc23)cc1	m5-HT2A agonist 31 (no result: NTR1 agonist)
COc1ccc(N(CC(=O)Nc2cc(C)on2)S(=O)(=O)c2ccc(Cl)cc2)cc1	none
COc1ccc(CCN(CC(=O)NCc2ccc(F)cc2)C(=O)c2snc(C(N)=O)c2N)cc1OC	none
O=C(CNC(=O)c1ccc2c(c1)OCCO2)N/N=C/c1cccc(Br)c1	none
C#CCOCCOCCOCCNc1nc(N2CCN(C(=O)CCCCCCCCCCNC(=O)[C@@H](CCC(=O)O)n3cc(CCCCCN)nn3)CC2)nc(N2CCN(C(=O)CCCCCCCCCCNC(=O)[C@H]([C@@H](C)CC)n3cc(CCCCCN)nn3)CC2)n1	B2AR ag 52, ABHD5 PLIN5 PPI 51
O=S(=O)(Nc1ccc(N2CCOCC2)cc1)c1c(F)cc(F)cc1Br	none
Cc1ccc(C)c(S(=O)(=O)N2CCN(C(=O)/C=C/c3ccco3)CC2)c1	ABHD5 PLIN5 PPI 43
CCOCCCNC(=O)/C(C#N)=C/c1ccc(Cl)c([N+](=O)[O-])c1	Exocytosis inh 66
CSC1=NSC2=NC(=O)/C(=C\c3ccc(OC(=O)c4ccco4)cc3)C(=N)N12	B2AR ag 43
